# Results as given in the supplement of paper PMC6555819.
# How the values were obtained:
# Test in all cases: PBM binding z-score (relative to random genomic background probes); higher = stronger binding; sequences stand for … in GC…GCGATTGACAGCGTAGAATGAAGG
# [1] = tested on: RARb homodimer (NR concentration 270 nM)
# How it was run: (§1)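 Custom Agilent 4×180K protein-binding microarrays carried double-stranded probes. Their 34-nt variable regions held direct-repeat seeds, single-nucleotide variants, half-site ablations and random human genomic background sequences. Arrays were incubated 1 h with ligand-free nuclear receptor dimers in PBS pH 7.4, 2% milk, 0.02% Triton X-100, 1 mM DTT, 0.2 mg/mL BSA and 0.4 mg/ml salmon testes DNA. Antibodies against each partner (one per run) detected binding, and scanned fluorescence was regression-normalized. Binding z-scores use random background probes as reference.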
# [2] = tested on: RARg:RXRa (NR concentration 270 nM, RXRa partner concentration 90 nM)
# How it was run: as §1
# [3] = tested on: RARg homodimer (NR concentration 270 nM)
# How it was run: as §1
# [4] = tested on: RXRa DBDmut IVT, anti-RXR (DBD mutation: RXRa K156A/R161A, NR concentration 90 nM)
# How it was run: as §1
# [5] = tested on: RXRa homodimer (NR concentration 180 nM)
# How it was run: as §1
# [6] = tested on: THRa:RXRa (NR concentration 90 nM, RXRa partner concentration 90 nM)
# How it was run: as §1
# [7] = tested on: THRa homodimer (NR concentration 90 nM)
# How it was run: as §1
# [8] = tested on: VDR homodimer (NR concentration 270 nM)
# How it was run: as §1
Sequence,PBM binding z-score [1],PBM binding z-score [2],PBM binding z-score [3],PBM binding z-score [4],PBM binding z-score [5],PBM binding z-score [6],PBM binding z-score [7],PBM binding z-score [8]
GCTATTAGTTGAAACGGCAACCGAATGATTCTCG,-0.548,-0.122,-0.103,0.644,-0.226,-0.488,-0.463,-0.198
AATACAGGGTCATCGTAGGCCAGGGTACGCACAG,3.72,5.54,5.21,3.32,6.38,4.57,1.69,3.9
CAAACTAGGTCACAGAGGTCAATGTCCGTGCGTA,5.68,6.89,7.2,3.06,6.85,4.66,2.96,6.33
CTCGAAAGGTCGGTTGGGGTGAGTATACGGATAA,2.88,3,2.42,1.18,2.69,4.95,1.86,1.55
TCTGCTAGGTCAGTTGGTAAGCTAACGAGCTGCC,1.95,2.35,3.32,0.399,0.543,1.16,-0.266,-0.694
ATATGTAGGTTAGCTGGGGTCATTCAGACTAGGC,3.87,4.18,2.91,2.27,5.35,5.18,3.18,5.47
AACTCTAGGTAAAAGTTCAGTGAATCCCGAGGAT,2.27,1.77,1.69,0.858,1.76,1.22,0.014,1.4
TCTCGGAGGACACGAAAGGTCAGAGCTCGACATC,4.73,4.97,5.83,0.844,3.97,3.52,1.08,0.918
TCCTATAGGTAAAGGTGAAAGTCGAACGATATGA,1.42,1.47,1.3,0.809,1.98,1.26,-0.248,0.13
CCTCGGAGGAGAACAGGAGGTCAGAGCTGCCAGA,2.87,2.04,1.63,-0.274,1.76,2.21,0.793,0.851
AATACAGGGTCACTAGGCCACAGTAGGTACGAAT,3.36,5.36,4.87,2.86,5.56,3.38,1.32,2.95
AATAGAGGGTCACTAGGCCAGAGTAGGTACGAAT,3.01,4.11,4.52,1.93,4.2,1.99,0.353,1.1
CGTCCAAGGTCAAGGTCAGAGAAAGAGACTCGAA,4.83,6.78,7.97,3.66,6.72,4.16,3.41,3.04
ATCTCTAGGTAGAGTTCAGTGAAAGATCGATAGA,1.89,1.61,1.55,2.18,1.3,0.946,-0.259,3.41
CGTCCACGGTCAAGGTCAGTGAAAGAGACTCGAA,3.86,3.41,5.01,0.716,2.45,3.05,1.64,0.791
CAAACTAGGTCAAGGTCAAAGTGGGTTTGTGCCA,5.23,5.95,6.67,3.05,5.78,4.34,3.93,5.14
TTACCAAGGTGAAGGTCGTTGGTCCCTCTGTAGA,1.98,1.01,0.783,0.488,1.27,2.29,1.1,0.98
ATCTCTAGGTAAGACCCAGTTCAGTGAAGAACGC,0.62,0.282,0.0331,0.175,0.283,0.738,0.878,1.3
ACTCGGAGGACAAAGGTCATAGCTACGCCAGTGA,4.7,6.88,5.24,1.91,6.51,4.13,1.2,2.55
TAGCGTAGGTCATGGGCCAGTATACCACGCGAAC,2.74,4.61,4.67,-0.189,4.73,2.38,-0.142,0.0635
TCATATAGGTAACACAGGTGAAAGTCGGCATCTA,1.12,1.13,0.999,1.73,1.55,1.36,0.518,0.493
TCATATGGGTAAAAGGTGAAAGTCGGTGTGGTAA,1.98,1.7,0.446,1.05,2.64,1.46,0.164,-0.0613
CCTAGTTTGTCAAGGTCACACACGCTATAGGTAC,4.5,4.51,4.58,2.88,4.73,4.32,4.77,4.93
CCGACTGGGCCAAAGGTCATTGATTCCAATGCTC,4.58,5.54,4.4,1.57,5.7,3.21,0.644,2.4
TCTCGAAGGACACGAAAGGTCAGAGCTCGACATC,4.81,4.59,4.73,1.37,4.17,3.39,0.878,0.702
ATCTCTAGGTCAGACTCAGTTCAGTGAAGAACGC,3.14,3.81,4.03,1.47,1.67,2.94,2.03,2.32
CCTAGCAGGCCAGGGTCACTCAAGCATTTCGCTT,2.82,3.21,2.84,0.493,3.9,2.92,1.2,1.25
CGAACGACGGCATGAGTTGATAGCAAATGCCGAT,-1.1,-0.397,-0.191,-0.218,-0.57,-0.799,-1.12,-0.0876
TAGCCTAGGTCATCGGGCCAGTATAGTACGCATC,3.22,4.32,4.38,0.957,3.29,2.96,1.16,0.811
